Common to all, as to experiment: DAPPL (digital affinity profiling via proximity ligation, sequencing); 10 mM Tris-HCl pH 7.5, 50 mM NaCl, 1 mM DTT, 4% glycerol, room temperature, 30 min; GST-TFs on glutathione beads, 16-mer random dsDNA library, 0.1% formaldehyde crosslink after washing; high values mean tight binding
Settings in all cases: protein: recombinant; tags: N-terminal GST; dsDNA, one strand shown

One assay has as its target T1, ERF (Homo sapiens, UniProt P50548 1-548).
T1 sequence: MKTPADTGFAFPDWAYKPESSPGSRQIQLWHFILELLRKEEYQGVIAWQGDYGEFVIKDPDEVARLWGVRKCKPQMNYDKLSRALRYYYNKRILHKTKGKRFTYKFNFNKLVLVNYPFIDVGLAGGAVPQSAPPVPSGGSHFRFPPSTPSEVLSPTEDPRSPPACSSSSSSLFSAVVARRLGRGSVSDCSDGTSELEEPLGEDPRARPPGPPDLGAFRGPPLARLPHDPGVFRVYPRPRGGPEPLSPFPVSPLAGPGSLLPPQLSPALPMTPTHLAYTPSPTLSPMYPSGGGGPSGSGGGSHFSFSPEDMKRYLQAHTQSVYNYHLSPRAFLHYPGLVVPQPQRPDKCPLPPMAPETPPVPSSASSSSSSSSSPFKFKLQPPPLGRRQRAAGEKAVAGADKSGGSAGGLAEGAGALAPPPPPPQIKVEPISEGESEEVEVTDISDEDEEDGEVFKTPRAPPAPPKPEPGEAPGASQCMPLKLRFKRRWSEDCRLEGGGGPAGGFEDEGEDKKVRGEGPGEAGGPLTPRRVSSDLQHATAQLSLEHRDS
The essentials:
(§1)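 Sequencing on an Illumina NextSeq500 followed washing, crosslinking with 0.1% formaldehyde, proximity ligation (BsaI/T4 ligase, 1 h, 37 °C) and PCR amplification of pools that had been incubated for 30 min at room temperature with 200 nmole of a random double-stranded 16-mer DNA library in Tris/NaCl/DTT/glycerol buffer. Each pool held DNA-barcoded human transcription factors, expressed in yeast as GST fusions and captured on glutathione beads, plus a tag-only sample. Binding signal is a hexamer's read frequency for a factor divided by its frequency in the tag-only sample.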

The target of the next assay is T2, ETV3L (Homo sapiens, UniProt Q6ZN32 1-361).
T2 sequence: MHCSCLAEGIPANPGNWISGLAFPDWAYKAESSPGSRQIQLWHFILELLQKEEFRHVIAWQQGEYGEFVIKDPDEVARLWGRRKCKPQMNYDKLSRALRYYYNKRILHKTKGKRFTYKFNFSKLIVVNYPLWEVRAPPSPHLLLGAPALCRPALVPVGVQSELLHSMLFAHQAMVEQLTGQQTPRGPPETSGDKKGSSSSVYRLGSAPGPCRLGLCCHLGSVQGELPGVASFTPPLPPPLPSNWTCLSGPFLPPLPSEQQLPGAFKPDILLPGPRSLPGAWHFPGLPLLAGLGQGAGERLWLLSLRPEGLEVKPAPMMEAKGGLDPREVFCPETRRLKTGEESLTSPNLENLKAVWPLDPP
The essentials:
as §1

For another assay, the target named is T3, ETS2 (Homo sapiens, UniProt P15036 1-469).
T3 sequence: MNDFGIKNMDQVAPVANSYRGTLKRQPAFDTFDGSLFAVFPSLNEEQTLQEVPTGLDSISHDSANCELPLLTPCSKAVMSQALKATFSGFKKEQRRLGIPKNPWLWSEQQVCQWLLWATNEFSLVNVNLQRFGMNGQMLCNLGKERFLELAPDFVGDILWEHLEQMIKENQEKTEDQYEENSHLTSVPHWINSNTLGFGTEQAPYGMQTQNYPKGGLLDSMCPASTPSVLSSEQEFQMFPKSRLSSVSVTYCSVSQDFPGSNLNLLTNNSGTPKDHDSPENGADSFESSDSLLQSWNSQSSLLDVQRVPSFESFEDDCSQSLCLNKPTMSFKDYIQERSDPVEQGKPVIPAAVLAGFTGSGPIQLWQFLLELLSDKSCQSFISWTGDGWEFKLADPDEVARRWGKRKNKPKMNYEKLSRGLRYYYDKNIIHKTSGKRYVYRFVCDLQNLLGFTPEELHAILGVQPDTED
The essentials: as §1

Another assay concerns the target T4, SPDEF (Homo sapiens, UniProt O95238 1-335).
T4 sequence: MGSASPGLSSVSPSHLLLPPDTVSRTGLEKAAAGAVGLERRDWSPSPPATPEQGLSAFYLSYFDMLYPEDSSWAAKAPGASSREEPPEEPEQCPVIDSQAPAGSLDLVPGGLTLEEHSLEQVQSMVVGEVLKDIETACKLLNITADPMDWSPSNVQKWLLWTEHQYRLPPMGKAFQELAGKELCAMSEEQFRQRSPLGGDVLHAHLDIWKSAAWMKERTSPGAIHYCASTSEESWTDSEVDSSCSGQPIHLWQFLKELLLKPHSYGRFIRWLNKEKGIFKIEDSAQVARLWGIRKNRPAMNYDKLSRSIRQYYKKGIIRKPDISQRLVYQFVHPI
The essentials:
as §1

A further assay deals with T5, ETV7 (Homo sapiens, UniProt Q9Y603 1-341).
T5 sequence: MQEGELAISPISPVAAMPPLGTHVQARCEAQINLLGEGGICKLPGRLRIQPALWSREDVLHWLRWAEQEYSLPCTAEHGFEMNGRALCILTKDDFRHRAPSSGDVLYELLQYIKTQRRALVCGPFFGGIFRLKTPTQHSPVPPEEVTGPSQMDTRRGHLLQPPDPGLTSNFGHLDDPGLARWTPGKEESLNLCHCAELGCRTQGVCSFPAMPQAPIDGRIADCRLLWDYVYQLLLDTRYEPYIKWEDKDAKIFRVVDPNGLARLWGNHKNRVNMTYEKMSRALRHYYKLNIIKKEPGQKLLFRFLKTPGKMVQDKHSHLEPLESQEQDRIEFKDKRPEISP
The essentials:
as §1

The target in the next assay is T6, ELF5 (Homo sapiens, UniProt Q9UKW6-2 1-255).
T6 sequence: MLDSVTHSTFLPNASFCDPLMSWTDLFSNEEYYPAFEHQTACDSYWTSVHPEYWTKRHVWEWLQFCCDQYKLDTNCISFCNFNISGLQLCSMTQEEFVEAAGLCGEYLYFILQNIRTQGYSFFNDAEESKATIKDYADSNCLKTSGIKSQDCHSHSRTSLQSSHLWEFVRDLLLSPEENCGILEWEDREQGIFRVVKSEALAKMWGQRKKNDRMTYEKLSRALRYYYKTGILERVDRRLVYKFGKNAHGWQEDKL
The essentials: as §1

The target in another assay is T7, ETV3 (Homo sapiens, UniProt P41162-2 1-143).
T7 sequence: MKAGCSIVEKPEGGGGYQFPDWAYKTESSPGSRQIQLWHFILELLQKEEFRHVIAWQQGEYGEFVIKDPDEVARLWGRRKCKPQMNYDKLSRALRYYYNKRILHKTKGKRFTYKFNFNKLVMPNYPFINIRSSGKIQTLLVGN
The essentials: as §1

Another assay addresses ETV6 (Homo sapiens, UniProt P41212 1-452). The essentials: as §1

Sequence of ETV6 (P41212 whole entry): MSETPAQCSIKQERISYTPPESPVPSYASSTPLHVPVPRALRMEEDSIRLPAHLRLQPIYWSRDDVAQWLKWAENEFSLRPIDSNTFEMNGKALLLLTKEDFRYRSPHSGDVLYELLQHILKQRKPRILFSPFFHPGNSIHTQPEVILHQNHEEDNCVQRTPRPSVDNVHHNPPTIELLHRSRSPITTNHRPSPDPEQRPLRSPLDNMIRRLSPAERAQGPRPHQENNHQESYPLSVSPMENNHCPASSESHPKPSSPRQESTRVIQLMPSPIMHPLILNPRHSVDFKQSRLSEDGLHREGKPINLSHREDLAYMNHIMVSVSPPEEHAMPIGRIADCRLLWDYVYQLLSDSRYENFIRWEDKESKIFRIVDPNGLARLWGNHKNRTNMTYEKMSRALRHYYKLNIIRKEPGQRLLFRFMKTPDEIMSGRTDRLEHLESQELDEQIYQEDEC

On to ACCTAC, for which the binding signal in the assay with ERF is 1.17 fold enrichment (6-mer frequency, TF over GST control); with ETV3L, 1.26 fold enrichment (6-mer frequency, TF over GST control); with ETS2, 1.2 fold enrichment (6-mer frequency, TF over GST control); with SPDEF, 1.17 fold enrichment (6-mer frequency, TF over GST control); with ETV7 it was 1.09 fold enrichment (6-mer frequency, TF over GST control); with ELF5, 1.29 fold enrichment (6-mer frequency, TF over GST control). For the same sequence, the binding signal in the assay with ETV3 is 1.25 fold enrichment (6-mer frequency, TF over GST control); in the assay with ETV6 it was 1.32 fold enrichment (6-mer frequency, TF over GST control).
As to AATACC, the binding signal is 1.29 fold enrichment (6-mer frequency, TF over GST control) in the assay with ERF; 1.15 fold enrichment (6-mer frequency, TF over GST control) with ETV3L; 1.21 fold enrichment (6-mer frequency, TF over GST control) with ETS2; 1.11 fold enrichment (6-mer frequency, TF over GST control) with SPDEF; 1.21 fold enrichment (6-mer frequency, TF over GST control) with ETV7; 1.17 fold enrichment (6-mer frequency, TF over GST control) in the assay with ELF5. Moreover, the binding signal with ETV3 is 1.17 fold enrichment (6-mer frequency, TF over GST control); with ETV6 it was 1.16 fold enrichment (6-mer frequency, TF over GST control).
AAATGA: the binding signal in the assay with ERF is 1.42 fold enrichment (6-mer frequency, TF over GST control); in the assay with ETV3L it was 1.29 fold enrichment (6-mer frequency, TF over GST control); with ETS2 it was 1.29 fold enrichment (6-mer frequency, TF over GST control); in the assay with SPDEF, 1.18 fold enrichment (6-mer frequency, TF over GST control); with ETV7 it was 1.42 fold enrichment (6-mer frequency, TF over GST control); in the assay with ELF5 it was 1.25 fold enrichment (6-mer frequency, TF over GST control). Also, the binding signal with ETV3 was 1.43 fold enrichment (6-mer frequency, TF over GST control); with ETV6, 1.47 fold enrichment (6-mer frequency, TF over GST control).
With TAAACG, the binding signal with ERF is 1.11 fold enrichment (6-mer frequency, TF over GST control); with ETV3L it was 1.07 fold enrichment (6-mer frequency, TF over GST control); in the assay with ETS2, 1.16 fold enrichment (6-mer frequency, TF over GST control); with SPDEF, 1.11 fold enrichment (6-mer frequency, TF over GST control); in the assay with ETV7, 1.1 fold enrichment (6-mer frequency, TF over GST control); with ELF5, 1.1 fold enrichment (6-mer frequency, TF over GST control). In addition, the binding signal in the assay with ETV3 was 1.15 fold enrichment (6-mer frequency, TF over GST control); with ETV6, 1.14 fold enrichment (6-mer frequency, TF over GST control).
Regarding CTTTGC, the binding signal in the assay with ERF is 1.32 fold enrichment (6-mer frequency, TF over GST control); with ETV3L, 1.33 fold enrichment (6-mer frequency, TF over GST control); with ETS2, 1.34 fold enrichment (6-mer frequency, TF over GST control); with SPDEF it was 1.24 fold enrichment (6-mer frequency, TF over GST control); with ETV7 it was 1.28 fold enrichment (6-mer frequency, TF over GST control); with ELF5 it was 1.29 fold enrichment (6-mer frequency, TF over GST control). Further, the binding signal in the assay with ETV3 is 1.37 fold enrichment (6-mer frequency, TF over GST control); with ETV6 it was 1.18 fold enrichment (6-mer frequency, TF over GST control).
On to TTACCA, for which the binding signal with ERF is 1.07 fold enrichment (6-mer frequency, TF over GST control); in the assay with ETV3L it was 1.07 fold enrichment (6-mer frequency, TF over GST control); with ETS2 it was 1.13 fold enrichment (6-mer frequency, TF over GST control); with SPDEF, 1.09 fold enrichment (6-mer frequency, TF over GST control); with ETV7 it was 1.12 fold enrichment (6-mer frequency, TF over GST control); with ELF5 it was 1.04 fold enrichment (6-mer frequency, TF over GST control). The binding signal with ETV3 is 1.16 fold enrichment (6-mer frequency, TF over GST control); with ETV6 it was 1.07 fold enrichment (6-mer frequency, TF over GST control).
With GTATCC, the binding signal with ERF was 1.77 fold enrichment (6-mer frequency, TF over GST control); with ETV3L it was 1.81 fold enrichment (6-mer frequency, TF over GST control); with ETS2 it was 1.84 fold enrichment (6-mer frequency, TF over GST control); with SPDEF, 3.14 fold enrichment (6-mer frequency, TF over GST control); in the assay with ETV7, 1.69 fold enrichment (6-mer frequency, TF over GST control); with ELF5 it was 2.1 fold enrichment (6-mer frequency, TF over GST control). Also, the binding signal is 2.03 fold enrichment (6-mer frequency, TF over GST control) with ETV3 and 1.79 fold enrichment (6-mer frequency, TF over GST control) with ETV6.

(Values after article PMC7862700, “An all-to-all approach to the identification of sequence-specific readers for epigenetic DNA modifications on cytosine”.)
